Screening results (PubChem)
A selection: hits, their analogues and other compounds. The true share with any hit is near 8.7%.
ALOX12 inh: inhibitors of human 12S-lipoxygenase ALOX12; actives 1.1% (n = 580,000); P18054; purified 12hLO, xylenol orange hydroperoxide absorbance; Potency, µM (doses to about 108 µM), for inactives: at the highest dose activity change, negative = inhibition, most hits filed as inhibitors; also: % is scaled to controls: 0 for no effect and ±100 for the full control effect
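Purified human 12hLO (150 nM final) in 25 mM Hepes, 0.01% Triton X-100, pH 7.0 was preincubated 15 min at room temperature with compound. Then 40 uM arachidonic acid was added, 30 min. Hydroperoxide was read by Fe-XO absorbance ratio 573/405 nm.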
Sfp inh: blocks B. subtilis Sfp PPTase activity. Biochemical Sfp PPTase activity, qHTS. Potency, µM, inactives show largest response in the series, negative = inhibition, most hits filed as inhibitors. actives 3.5% (n = 310,000). AID 1490;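 also: the enzyme is Sfp with the accession as filed and its product quenches rhodamine fluorescence; 0% = enzyme reaction without inhibitor and -100% = no enzyme wells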
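Buffer: 50 mM Hepes-Na pH 7.6, 10 mM MgCl2, 0.01% Nonidet P-40, 0.01% BSA. Enzyme 15 nM, pre-exposed to compound 15 min; substrates then added and fluorescence change tracked over 30 min.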
BAZ2B block: inhibitors of human BAZ2B bromodomain; AID 504333; actives 4.4% (n = 360,000); Potency, µM (top dose mostly 114 µM), without a hit: top-dose activity change, negative = inhibition, usual class: inhibitors; Q9UIF8; AlphaScreen BAZ2B-H3K14Ac peptide displacement; also: % is scaled to controls: 0 for no effect and ±100 for the full control effect; nearly all actives have a fitted effect of over 60% in size
Target sequence (Q9UIF8 whole entry, looked up): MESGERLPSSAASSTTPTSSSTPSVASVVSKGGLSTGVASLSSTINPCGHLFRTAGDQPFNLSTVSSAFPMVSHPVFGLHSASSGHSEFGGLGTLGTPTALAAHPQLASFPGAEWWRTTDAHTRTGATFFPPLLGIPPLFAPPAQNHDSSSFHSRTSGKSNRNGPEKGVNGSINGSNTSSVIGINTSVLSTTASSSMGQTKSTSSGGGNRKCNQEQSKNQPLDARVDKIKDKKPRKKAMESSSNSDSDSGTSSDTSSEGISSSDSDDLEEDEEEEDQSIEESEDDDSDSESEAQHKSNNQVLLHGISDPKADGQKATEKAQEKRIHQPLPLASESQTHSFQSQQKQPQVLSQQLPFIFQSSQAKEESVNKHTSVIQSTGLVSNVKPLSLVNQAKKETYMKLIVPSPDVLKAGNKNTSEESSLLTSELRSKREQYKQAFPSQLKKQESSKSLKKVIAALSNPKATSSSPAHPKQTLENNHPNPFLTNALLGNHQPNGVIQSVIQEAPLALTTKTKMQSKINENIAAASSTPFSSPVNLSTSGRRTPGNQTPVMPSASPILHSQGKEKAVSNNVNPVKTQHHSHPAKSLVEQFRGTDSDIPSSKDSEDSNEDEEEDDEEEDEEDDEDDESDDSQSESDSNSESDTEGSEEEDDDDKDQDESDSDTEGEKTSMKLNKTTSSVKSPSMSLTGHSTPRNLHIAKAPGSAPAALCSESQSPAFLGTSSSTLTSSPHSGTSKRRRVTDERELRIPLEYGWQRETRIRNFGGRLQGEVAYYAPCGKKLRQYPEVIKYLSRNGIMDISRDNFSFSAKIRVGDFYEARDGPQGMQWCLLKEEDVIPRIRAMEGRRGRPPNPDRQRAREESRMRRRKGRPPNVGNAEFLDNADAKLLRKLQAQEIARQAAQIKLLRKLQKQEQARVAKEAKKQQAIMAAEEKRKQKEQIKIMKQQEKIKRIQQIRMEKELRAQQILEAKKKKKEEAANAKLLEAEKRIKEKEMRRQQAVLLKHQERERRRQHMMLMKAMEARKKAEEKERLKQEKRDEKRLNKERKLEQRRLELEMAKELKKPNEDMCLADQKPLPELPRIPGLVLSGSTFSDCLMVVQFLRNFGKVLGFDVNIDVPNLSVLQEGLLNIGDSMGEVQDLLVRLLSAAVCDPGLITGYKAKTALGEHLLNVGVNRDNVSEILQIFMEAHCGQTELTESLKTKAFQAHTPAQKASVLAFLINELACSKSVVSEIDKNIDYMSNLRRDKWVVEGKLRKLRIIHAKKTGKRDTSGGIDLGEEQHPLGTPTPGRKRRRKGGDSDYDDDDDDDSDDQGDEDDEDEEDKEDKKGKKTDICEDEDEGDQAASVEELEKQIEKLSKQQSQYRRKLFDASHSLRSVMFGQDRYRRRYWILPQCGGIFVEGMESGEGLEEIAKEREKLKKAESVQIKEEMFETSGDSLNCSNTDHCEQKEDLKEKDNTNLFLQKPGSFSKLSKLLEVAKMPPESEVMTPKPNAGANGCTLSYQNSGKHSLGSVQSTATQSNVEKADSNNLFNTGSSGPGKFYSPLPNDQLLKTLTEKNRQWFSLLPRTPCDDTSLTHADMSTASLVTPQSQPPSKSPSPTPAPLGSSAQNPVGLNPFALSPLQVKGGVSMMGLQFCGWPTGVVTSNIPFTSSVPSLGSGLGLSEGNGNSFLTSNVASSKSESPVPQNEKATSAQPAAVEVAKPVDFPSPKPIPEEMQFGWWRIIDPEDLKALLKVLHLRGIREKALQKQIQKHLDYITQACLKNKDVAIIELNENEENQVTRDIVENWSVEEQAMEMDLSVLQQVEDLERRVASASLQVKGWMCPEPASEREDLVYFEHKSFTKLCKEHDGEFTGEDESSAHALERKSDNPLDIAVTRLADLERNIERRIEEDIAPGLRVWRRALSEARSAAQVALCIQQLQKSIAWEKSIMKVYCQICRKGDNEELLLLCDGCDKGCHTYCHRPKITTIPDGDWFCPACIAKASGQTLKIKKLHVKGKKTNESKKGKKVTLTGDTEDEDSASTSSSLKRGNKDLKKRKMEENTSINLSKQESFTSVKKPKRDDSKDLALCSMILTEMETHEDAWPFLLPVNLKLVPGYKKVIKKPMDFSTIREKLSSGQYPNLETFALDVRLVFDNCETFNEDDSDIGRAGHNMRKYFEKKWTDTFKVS
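BAZ2B 50 nM plus b-H3(5-23)K14Ac 50 nM, PBS pH 7.4/0.01% Tween-20, 30 min RT; compound added (max 110 uM), 30 min RT; streptavidin donor/Ni-chelate acceptor beads 10 ug/mL final, 20 min dark; AlphaScreen read.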
HP1b chromo inh: blocks HP1-beta chromodomain binding to methylated histone tails; AlphaScreen HP1-beta / biotin-H3K9me3 peptide binding; P83916; actives 0.56% (n = 390,000); Potency, µM (doses to about 114 µM), for inactives: at the top dose activity change, negative = inhibition, most hits filed as inhibitors; also: nearly all actives have a fitted effect of over 70% in size
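HP1-beta protein (50 nM final) preincubated 30 min at room temperature with biotinylated H3(1-18)K9me3 peptide (50 nM) in PBS pH 7.4, 0.01% Tween-20, then compound added for 30 min. AlphaScreen streptavidin donor/nickel chelate acceptor beads (10 ug/mL final), 30 min dark, luminescence read.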
JMJD2A Tudor inh: inhibitors of human JMJD2A Tudor domain; O75164; AlphaScreen JMJD2A-Tudor / H3K4me3 peptide binding; Potency, µM (doses to about 114 µM), for the others: top-dose activity change, negative = inhibition, most hits filed as inhibitors; actives 4.4% (n = 390,000); AID 504339; also: % is scaled to controls: 0 for no effect and ±100 for the full control effect; nearly all actives have a fitted effect of over 50% in size
G9a inh: inhibitors of human histone lysine methyltransferase G9a. actives 8.8% (n = 350,000). G9a H3K9 monomethylation, AlphaScreen, 2 h. Q96KQ7. Potency, µM (highest dose often 102 µM), inactives show at the top dose activity, negative = inhibition, usual class: inhibitors. AID 504332; also: % is scaled to controls: 0 for no effect and ±100 for the full control effect; nearly all actives have a fitted effect of over 75% in size
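Readings reflect AlphaScreen signal from monomethyl-H3K9 antibody detection. HMT at 20 nM; substrate b-H3K9 500 nM; cofactor SAM 20 uM; 2 h RT reaction; compounds tested as titrations in qHTS with 15 min preincubation.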
Numbers without * were called inactive; ? = inconclusive; . = not tested or not shown; ! = a repeat was not active; [ ] = dose if it differs, or a comment. Calls follow the shape of the dose curve; as a rule, active = well fitted curve in the direction sought with a large enough effect; inconclusive = small, poorly fitted or top-dose-only effect, or another doubt; inactive = no such curve, though single readings can be large; an effect the other way counts as inactive or inconclusive. Potency is read from the fitted curve at half-maximal effect.

SMILES	ALOX12 inh	Sfp inh	BAZ2B block	HP1b chromo inh	JMJD2A Tudor inh	G9a inh
Cc1c(Cl)cccc1NC(=S)N=Nc1c(O)n(CN2CCOCC2)c2ccccc12	.	0%	?	1%	?	?
Cc1cc(C)cc(NS(=O)(=O)c2cc(-c3cnc(C)o3)ccc2C)c1	-2%	.	.	.	.	.
CCN(CC)S(=O)(=O)c1ccc2nc(CCl)[nH]c2c1	11%	11%	-19%	64%	-24%	50µM*
O=c1c2c(nc3c(-c4ccc(Cl)cc4)c[nH]n13)CCC2	-47%	?	-1%	?	-5%[11.4 µM]	56µM*
O=c1c2ccccc2sc2ccc(NCCCN3CCOCC3)cc12	14µM*	.	.	8%	?	.
CC1=C(C)C(C)=C(C#N)C(=C(C#N)C#N)N1	1.1µM*	-18%	?	6%	-19%	40µM*
O=C(O)CCCN1C(=O)/C(=C/c2ccncc2)SC1=S	-27%	10%	-7%	29%	11%	11%[12.7 µM]
CCCCC1=CC2=C(c3ccco3)C(=O)C(C)(OC(=O)c3ccc(OC)cc3)C(=O)C2=CN1CCc1ccccn1 (stereo unspecified)	-4%	56µM*!	?	21%	?	-41%[59 µM]
COc1ccc(N2CCN(C(=O)C(=O)c3cn(CC(=O)N4CCCCCC4)c4ccccc34)CC2)cc1	-1%	3%	?	?	?	71µM*
Cc1cc(C)c(O)c(-c2n[nH]c3c2C(c2ccccc2F)N(CCO)C3=O)c1 (stereo unspecified)	2%	.	.	.	.	.
Cc1ccc(C)c(NCC(O)c2ccccc2)c1 (stereo unspecified)	0%	25%	-33%	3%	-16%	71µM*
CCCCNc1c(-c2ccc(SC(C)CC)c(OC)c2)nc2ccc(C)cn12 (stereo unspecified)	?	.	50µM*	7%	?	-5%[2.33 µM]
Cc1cc(=O)oc2c(CN3CC(C)OC(C)C3)c(O)c(Cl)cc12 (stereo unspecified)	?	-15%	?	?	79µM*	?
Cc1ccc2c(c1)C1NC(=S)NC(C)(O2)C1C(=O)Nc1ccc(Cl)cc1 (stereo unspecified)	28µM*	21%	-7%	29%	-9%	18%
Cc1ccc(-c2n[nH]c(=S)n2Cc2ccccc2)cc1	40µM*	5%	-27%	11%	40µM*	1.6µM*
COc1ccnc(CSC(N)=Nc2cccc(C(F)(F)F)c2)c1	-21%	?	35µM*	?	20µM*	45µM*
Cc1ccccc1Nc1c(-c2ccncc2)nc2ccc(Cl)cn12	-24%	-4%	-22%	53%	-4%	-3%
O=C1CCC(CCC(=O)N2CCN(c3ccccc3F)CC2)(Cc2ccc3ccccc3c2)N1 (stereo unspecified)	4%	.	.	.	.	.
COC(=O)c1c(C)[nH]c(C(=O)C(C)Nc2ccc(OC)cc2OC)c1C (stereo unspecified)	-4%	.	.	.	.	.
COc1ccccc1NC(=O)CSCc1cc(=O)c2ccccc2[nH]1	3%	.	.	.	.	.
CN(CC(=O)Nc1ccc(N2CCOCC2)cc1)C(=O)c1cc(F)c(F)cc1Cl	-19%	.	-2%	-17%	-19%	8%[0.501 µM]
CCOC(=O)c1c(NC(=S)Nc2ccc(F)cc2)sc2c1CCC2	-31%	-6%	-2%	11%	-24%	-21%
O=C(Cc1cccnc1)N1CCC(Oc2ccccc2-c2nc(C3CC3)no2)C1 (stereo unspecified)	30%	.	.	.	.	.
CC(=O)N1C[C@H](NS(=O)(=O)c2ccc(C)c(Cl)c2)[C@@H](C2CC2)C1	8%	.	.	.	.	.
O=C(O)CCNC(=O)c1ccc(N=Nc2ccc(O)c(C(=O)O)c2)cc1	34µM*	10%	.	.	.	13%[59 µM]
SMILES	ALOX12 inh	Sfp inh	BAZ2B block	HP1b chromo inh	JMJD2A Tudor inh	G9a inh
CCOC(=O)c1[nH]c2ccc(C)cc2c1N	-11%	18µM*	-39%	-9%	?	1.8µM*
O=C(NC1CCCCC1)[C@@H]1C[C@@H](O)CN1C1CCN(C(=O)c2ccsc2)CC1	56%	.	.	.	.	.
Cc1cc(=O)n(Cc2ccccc2)c2ccccc12	1%	10%	?	28%	-29%	-5%
COC(=O)C(=NNc1c(C)n(C)n(-c2ccccc2)c1=O)C(=O)OC	-13%	-12%	1%	41%	-2%	?
NC(=S)N=Nc1c(O)[nH]c2c(Cl)cc(Cl)cc12	?	.	.	-22%	-34%	.
NNc1ccccc1Br	8.9µM*	.	.	.	.	.
C1CNC(CN2CCOCC2)C1 (stereo unspecified)	8.9µM*	.	.	.	.	.
O=C(c1ccco1)N(Cc1ccccc1)Cc1ccccn1	-21%	-18%	?	54%	3%	79µM*
Cc1ccc(C(=O)NCC(C)C)c(C)c1	29%	.	.	.	.	.
COC(=O)c1ccc(NC(=O)COc2c(C)[nH]ccc2=O)cc1	28%	.	.	.	.	.
O=C(O)c1ccc([N+](=O)[O-])c(CS(=O)(=O)c2ccc(Cl)cc2)c1	-5%	-7%	?	80%	-9%	-45%
CC(C)NC(=S)NN=C1c2ccccc2-c2ccccc21	?	21%	-37%	-23%	-12%	16%
CCc1nc(C#N)c(N2CCN(c3ccccc3)CC2)o1	-33%	.	.	.	.	.
CCN(CC)CCNc1ncnc2c1sc1nc(N3CCCC3)c3c(c12)CC(C)(C)OC3	-16%	-22%	45µM*	?	?	?
CCc1nnc(NS(=O)(=O)c2ccc(NC(=S)NC(=O)/C=C/c3ccc(F)cc3)cc2)s1	10µM*	11%	50µM*	?	56µM*	89µM*
O=C(c1ccco1)N1CCCC(c2nn[nH]n2)C1 (stereo unspecified)	44%	.	.	.	.	.
O=C(CCc1ncc(-c2ccc(Cl)cc2)o1)Nc1ccc(F)cc1	-22%	.	.	.	.	.
Cc1ccc(CC2CC(=O)N(Cc3ccco3)C2=O)cc1 (stereo unspecified)	?	35µM*	3%	4%	-25%	40µM*
CC(C)(C)NC(=O)C(=O)NNC(=O)c1ccccc1Br	2%	-3%	?	24%	-20%	22µM*
N[C@]1(C(=O)O)CCc2cc(P(=O)(O)O)ccc21	?	-3%	.	.	.	.
